# Measurements taken from article PMC11006913.
# Changes are numbered by the printed parent chain.
# What was measured:
# Assay in all cases: PBM; 200 nM protein, PBS
# Conditions in all cases: dsDNA, one strand shown
# HOXB4 [1] = target: HOXB4 (Homo sapiens, UniProt P17483 148-234)
# SHOX [2] = target: SHOX (Homo sapiens, UniProt O15266 103-189)
# HOXB9 [3] = target: HOXB9 (Homo sapiens, UniProt P17482 171-250, T197M)
# HOXB9 [4] = target: HOXB9 (Homo sapiens, UniProt P17482 171-250)
# HOXB4 [5] = target: HOXB4 (Homo sapiens, UniProt P17483 148-234, V174I)
# HOXB4 (Homo sapiens, UniProt P17483 148-234, V174I), sequence (P17483 148-234 V174I): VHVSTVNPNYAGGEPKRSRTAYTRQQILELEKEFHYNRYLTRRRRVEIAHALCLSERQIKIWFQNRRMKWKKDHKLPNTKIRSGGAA
# ALX1 [6] = target: ALX1 (Homo sapiens, UniProt Q15699 118-204, L144V)
# ALX1 (Homo sapiens, UniProt Q15699 118-204, L144V), sequence (Q15699 118-204 L144V): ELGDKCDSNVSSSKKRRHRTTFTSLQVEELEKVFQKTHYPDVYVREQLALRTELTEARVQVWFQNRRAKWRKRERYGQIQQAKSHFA
# SHOX [7] = target: SHOX (Homo sapiens, UniProt O15266 103-189, R173C)
# SHOX (Homo sapiens, UniProt O15266 103-189, R173C), sequence (O15266 103-189 R173C): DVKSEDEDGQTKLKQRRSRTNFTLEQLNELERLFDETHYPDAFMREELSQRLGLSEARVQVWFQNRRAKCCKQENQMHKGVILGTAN
# ALX1 [8] = target: ALX1 (Homo sapiens, UniProt Q15699 118-204, L144R)
# ALX1 (Homo sapiens, UniProt Q15699 118-204, L144R), sequence (Q15699 118-204 L144R): as the sequence (Q15699 118-204 L144V) above, with V27R counted along it
# HOXB9 [9] = target: HOXB9 (Homo sapiens, UniProt P17482 171-250, R186Q)
# HOXB9 (Homo sapiens, UniProt P17482 171-250, R186Q), sequence (P17482 171-250 R186Q): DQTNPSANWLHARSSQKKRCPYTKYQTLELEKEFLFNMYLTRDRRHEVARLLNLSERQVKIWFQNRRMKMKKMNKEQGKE
# ALX1 [10] = target: ALX1 (Homo sapiens, UniProt Q15699 118-204)
# ALX1 (Homo sapiens, UniProt Q15699 118-204), sequence (Q15699 118-204): as the sequence (Q15699 118-204 L144V) above, with V27L counted along it
# HESX1 [11] = target: HESX1 (Homo sapiens, UniProt Q9UBX0 95-180, R165K)
# HESX1 (Homo sapiens, UniProt Q9UBX0 95-180, R165K), sequence (Q9UBX0 95-180 R165K): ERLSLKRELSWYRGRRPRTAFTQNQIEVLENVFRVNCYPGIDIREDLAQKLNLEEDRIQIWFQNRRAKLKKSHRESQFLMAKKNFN
# HESX1 [12] = target: HESX1 (Homo sapiens, UniProt Q9UBX0 95-180)
# HESX1 (Homo sapiens, UniProt Q9UBX0 95-180), sequence (Q9UBX0 95-180): as the sequence (Q9UBX0 95-180 R165K) above, with K71R counted along it
# HESX1 [13] = target: HESX1 (Homo sapiens, UniProt Q9UBX0 95-180, F115L)
# HESX1 (Homo sapiens, UniProt Q9UBX0 95-180, F115L), sequence (Q9UBX0 95-180 F115L): as the sequence (Q9UBX0 95-180 R165K) above, with F21L, K71R counted along it
# CRX [14] = target: CRX (Homo sapiens, UniProt O43186 26-111)
# CRX (Homo sapiens, UniProt O43186 26-111), sequence (O43186 26-111): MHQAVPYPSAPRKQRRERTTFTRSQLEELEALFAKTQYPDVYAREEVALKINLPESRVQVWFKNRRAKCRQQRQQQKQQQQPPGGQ
# HOXC9 [15] = target: HOXC9 (Homo sapiens, UniProt P31274 178-260, K195R)
# HOXC9 (Homo sapiens, UniProt P31274 178-260, K195R), sequence (P31274 178-260 K195R): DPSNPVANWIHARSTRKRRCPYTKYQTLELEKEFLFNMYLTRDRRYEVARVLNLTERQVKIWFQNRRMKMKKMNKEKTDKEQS
# PAX4 [16] = target: T1, PAX4 (Homo sapiens, UniProt O43316 9-242, R200K)
# T1 sequence: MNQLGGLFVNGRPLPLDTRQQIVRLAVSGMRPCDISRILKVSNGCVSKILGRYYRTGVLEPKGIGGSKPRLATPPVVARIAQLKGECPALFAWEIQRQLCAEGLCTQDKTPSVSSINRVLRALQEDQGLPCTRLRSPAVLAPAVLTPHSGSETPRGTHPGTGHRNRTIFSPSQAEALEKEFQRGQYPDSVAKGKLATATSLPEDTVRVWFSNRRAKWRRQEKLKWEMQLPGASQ
# PAX4 [17] = target: T2, PAX4 (Homo sapiens, UniProt O43316 9-242)
# T2 sequence: T1 sequence with K192R
# CRX [18] = target: CRX (Homo sapiens, UniProt O43186 26-111, E42D)
# CRX (Homo sapiens, UniProt O43186 26-111, E42D), sequence (O43186 26-111 E42D): as the sequence (O43186 26-111) above, with E17D counted along it
# HOXC9 [19] = target: HOXC9 (Homo sapiens, UniProt P31274 178-260)
# HOXC9 (Homo sapiens, UniProt P31274 178-260), sequence (P31274 178-260): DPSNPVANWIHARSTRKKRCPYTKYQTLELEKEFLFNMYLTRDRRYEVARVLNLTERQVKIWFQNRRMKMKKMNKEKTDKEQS
# ALX3 [20] = target: ALX3 (Homo sapiens, UniProt O95076 139-225, N203Q)
# ALX3 (Homo sapiens, UniProt O95076 139-225, N203Q), sequence (O95076 139-225 N203Q): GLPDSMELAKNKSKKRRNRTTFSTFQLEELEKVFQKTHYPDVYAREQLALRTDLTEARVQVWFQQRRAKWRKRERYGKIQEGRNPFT
# PAX4 [21] = target: T3, PAX4 (Homo sapiens, UniProt O43316 9-242, R200Q)
# T3 sequence: T1 sequence with K192Q
# HOXC9 [22] = target: HOXC9 (Homo sapiens, UniProt P31274 178-260, R193K)
# HOXC9 (Homo sapiens, UniProt P31274 178-260, R193K), sequence (P31274 178-260 R193K): as the sequence (P31274 178-260) above, with R16K counted along it
# PAX4 [23] = target: T4, PAX4 (Homo sapiens, UniProt O43316 9-242, F177V)
# T4 sequence: T1 sequence with F169V, K192R
# ALX3 [24] = target: ALX3 (Homo sapiens, UniProt O95076 139-225)
# ALX3 (Homo sapiens, UniProt O95076 139-225), sequence (O95076 139-225): as the sequence (O95076 139-225 N203Q) above, with Q65N counted along it
# PAX4 [25] = target: T5, PAX4 (Homo sapiens, UniProt O43316 9-242, F177Y)
# T5 sequence: T1 sequence with F169Y, K192R
# VAX1 [26] = target: VAX1 (Homo sapiens, UniProt Q5SQQ9 86-172)
# VAX1 (Homo sapiens, UniProt Q5SQQ9 86-172), sequence (Q5SQQ9 86-172): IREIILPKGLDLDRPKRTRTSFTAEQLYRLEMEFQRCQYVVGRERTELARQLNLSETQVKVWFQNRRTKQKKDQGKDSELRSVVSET
# ALX3 [27] = target: ALX3 (Homo sapiens, UniProt O95076 139-225, L168Q)
# ALX3 (Homo sapiens, UniProt O95076 139-225, L168Q), sequence (O95076 139-225 L168Q): as the sequence (O95076 139-225 N203Q) above, with L30Q, Q65N counted along it
# HOXC9 [28] = target: HOXC9 (Homo sapiens, UniProt P31274 178-260, R222W)
# HOXC9 (Homo sapiens, UniProt P31274 178-260, R222W), sequence (P31274 178-260 R222W): as the sequence (P31274 178-260) above, with R45W counted along it
# ALX3 [29] = target: ALX3 (Homo sapiens, UniProt O95076 139-225, L168V)
# ALX3 (Homo sapiens, UniProt O95076 139-225, L168V), sequence (O95076 139-225 L168V): as the sequence (O95076 139-225 N203Q) above, with L30V, Q65N counted along it
# VAX1 [30] = target: VAX1 (Homo sapiens, UniProt Q5SQQ9 86-172, T142I)
# VAX1 (Homo sapiens, UniProt Q5SQQ9 86-172, T142I), sequence (Q5SQQ9 86-172 T142I): as the sequence (Q5SQQ9 86-172) above, with T57I counted along it
# PAX4 [31] = target: T6, PAX4 (Homo sapiens, UniProt O43316 9-242, R227W)
# T6 sequence: T1 sequence with K192R, R219W
# CRX [32] = target: CRX (Homo sapiens, UniProt O43186 26-111, R41L)
# CRX (Homo sapiens, UniProt O43186 26-111, R41L), sequence (O43186 26-111 R41L): as the sequence (O43186 26-111) above, with R16L counted along it
# ALX3 [33] = target: ALX3 (Homo sapiens, UniProt O95076 139-225, N203S)
# ALX3 (Homo sapiens, UniProt O95076 139-225, N203S), sequence (O95076 139-225 N203S): as the sequence (O95076 139-225 N203Q) above, with Q65S counted along it
# VAX1 [34] = target: VAX1 (Homo sapiens, UniProt Q5SQQ9 86-172, K157R)
# VAX1 (Homo sapiens, UniProt Q5SQQ9 86-172, K157R), sequence (Q5SQQ9 86-172 K157R): as the sequence (Q5SQQ9 86-172) above, with K72R counted along it
# HESX1 [35] = target: HESX1 (Homo sapiens, UniProt Q9UBX0 95-180, P111T)
# HESX1 (Homo sapiens, UniProt Q9UBX0 95-180, P111T), sequence (Q9UBX0 95-180 P111T): as the sequence (Q9UBX0 95-180 R165K) above, with P17T, K71R counted along it
# HOXB4 (Homo sapiens, UniProt P17483 148-234), sequence (P17483 148-234): as the sequence (P17483 148-234 V174I) above, with I27V counted along it
# HOXB9 (Homo sapiens, UniProt P17482 171-250, T197M), sequence (P17482 171-250 T197M): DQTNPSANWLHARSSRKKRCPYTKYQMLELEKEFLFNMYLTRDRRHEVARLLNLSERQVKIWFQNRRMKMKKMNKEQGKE
# SHOX (Homo sapiens, UniProt O15266 103-189), sequence (O15266 103-189): as the sequence (O15266 103-189 R173C) above, with C71R counted along it
# HOXB9 (Homo sapiens, UniProt P17482 171-250), sequence (P17482 171-250): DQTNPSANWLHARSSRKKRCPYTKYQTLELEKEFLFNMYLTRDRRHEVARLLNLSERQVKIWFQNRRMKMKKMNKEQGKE
sequence,measurement,setting,value
CGGGAGAG,binding signal,HOXB4 [1],"7.57 upbm affinity estimate (log intensity, higher = more binding, comparable within an allelic series)"
same,binding signal,SHOX [2],"6.89 upbm affinity estimate (log intensity, higher = more binding, comparable within an allelic series)"
same,binding signal,HOXB9 [3],"8.56 upbm affinity estimate (log intensity, higher = more binding, comparable within an allelic series)"
same,binding signal,HOXB9 [4],"8.56 upbm affinity estimate (log intensity, higher = more binding, comparable within an allelic series)"
same,binding signal,HOXB4 [5],"7.66 upbm affinity estimate (log intensity, higher = more binding, comparable within an allelic series)"
same,binding signal,ALX1 [6],"6.33 upbm affinity estimate (log intensity, higher = more binding, comparable within an allelic series)"
same,binding signal,SHOX [7],"7.16 upbm affinity estimate (log intensity, higher = more binding, comparable within an allelic series)"
same,binding signal,ALX1 [8],"6.21 upbm affinity estimate (log intensity, higher = more binding, comparable within an allelic series)"
same,binding signal,HOXB9 [9],"8.56 upbm affinity estimate (log intensity, higher = more binding, comparable within an allelic series)"
same,binding signal,ALX1 [10],"6.23 upbm affinity estimate (log intensity, higher = more binding, comparable within an allelic series)"
CATTAGGG,binding signal,HESX1 [11],"8.41 upbm affinity estimate (log intensity, higher = more binding, comparable within an allelic series)"
same,binding signal,HESX1 [12],"8.4 upbm affinity estimate (log intensity, higher = more binding, comparable within an allelic series)"
same,binding signal,HESX1 [13],"6.71 upbm affinity estimate (log intensity, higher = more binding, comparable within an allelic series)"
CGAGGGTC,binding signal,HOXB4 [1],"7.67 upbm affinity estimate (log intensity, higher = more binding, comparable within an allelic series)"
same,binding signal,CRX [14],"8.26 upbm affinity estimate (log intensity, higher = more binding, comparable within an allelic series)"
same,binding signal,HOXC9 [15],"9.55 upbm affinity estimate (log intensity, higher = more binding, comparable within an allelic series)"
same,binding signal,PAX4 [16],"8.99 upbm affinity estimate (log intensity, higher = more binding, comparable within an allelic series)"
same,binding signal,PAX4 [17],"9.09 upbm affinity estimate (log intensity, higher = more binding, comparable within an allelic series)"
same,binding signal,HOXB4 [5],"7.5 upbm affinity estimate (log intensity, higher = more binding, comparable within an allelic series)"
same,binding signal,CRX [18],"8.34 upbm affinity estimate (log intensity, higher = more binding, comparable within an allelic series)"
same,binding signal,HOXC9 [19],"9.61 upbm affinity estimate (log intensity, higher = more binding, comparable within an allelic series)"
same,binding signal,ALX3 [20],"7.7 upbm affinity estimate (log intensity, higher = more binding, comparable within an allelic series)"
same,binding signal,PAX4 [21],"9.19 upbm affinity estimate (log intensity, higher = more binding, comparable within an allelic series)"
same,binding signal,HOXC9 [22],"9.61 upbm affinity estimate (log intensity, higher = more binding, comparable within an allelic series)"
same,binding signal,PAX4 [23],"9.25 upbm affinity estimate (log intensity, higher = more binding, comparable within an allelic series)"
same,binding signal,ALX3 [24],"7.59 upbm affinity estimate (log intensity, higher = more binding, comparable within an allelic series)"
same,binding signal,PAX4 [25],"9.23 upbm affinity estimate (log intensity, higher = more binding, comparable within an allelic series)"
same,binding signal,VAX1 [26],"6.87 upbm affinity estimate (log intensity, higher = more binding, comparable within an allelic series)"
same,binding signal,ALX3 [27],"7.67 upbm affinity estimate (log intensity, higher = more binding, comparable within an allelic series)"
same,binding signal,HOXC9 [28],"9.69 upbm affinity estimate (log intensity, higher = more binding, comparable within an allelic series)"
same,binding signal,ALX3 [29],"7.68 upbm affinity estimate (log intensity, higher = more binding, comparable within an allelic series)"
same,binding signal,VAX1 [30],"7 upbm affinity estimate (log intensity, higher = more binding, comparable within an allelic series)"
same,binding signal,PAX4 [31],"9.33 upbm affinity estimate (log intensity, higher = more binding, comparable within an allelic series)"
same,binding signal,CRX [32],"8.26 upbm affinity estimate (log intensity, higher = more binding, comparable within an allelic series)"
same,binding signal,ALX3 [33],"7.71 upbm affinity estimate (log intensity, higher = more binding, comparable within an allelic series)"
same,binding signal,VAX1 [34],"7.08 upbm affinity estimate (log intensity, higher = more binding, comparable within an allelic series)"
ATTCATAA,binding signal,HESX1 [11],"7.97 upbm affinity estimate (log intensity, higher = more binding, comparable within an allelic series)"
same,binding signal,HESX1 [12],"8.03 upbm affinity estimate (log intensity, higher = more binding, comparable within an allelic series)"
same,binding signal,HESX1 [35],"7.62 upbm affinity estimate (log intensity, higher = more binding, comparable within an allelic series)"
TGTGATAA,binding signal,HESX1 [11],"7.98 upbm affinity estimate (log intensity, higher = more binding, comparable within an allelic series)"
same,binding signal,HESX1 [12],"8.21 upbm affinity estimate (log intensity, higher = more binding, comparable within an allelic series)"
same,binding signal,HESX1 [35],"7.65 upbm affinity estimate (log intensity, higher = more binding, comparable within an allelic series)"
